# Results taken from PubChem BioAssay AID651789 (National Center for Advancing Translational Sciences (NCATS), 2012).
# Records with an inconclusive call do not appear. Entries that show only a call come without a potency. Calls of active or inactive are those of the source. Calls come from the whole dose curve; as a rule, active = well fitted inhibition curve with a large enough effect; inconclusive = small, poorly fitted or top-dose-only effect; inactive = no such curve, though single readings can be large or run the other way.
# Experiment: Acumen qHTS Assay for Inhibitors of the mTORC1 Signaling Pathway in WT MEF Cells: Hit Validation; note: nearly all actives have a fitted effect of over 60% in size
# Conditions: Acumen imaging; series mostly up to 37.3 µM
# Outline: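 Read-out is immunofluorescent phospho-rpS6 (Ser235/236) normalised to PI-stained cell number, reported as % active cells using a 7.5 nM rapamycin threshold. Cells: WT or Tsc2-/-, p53-/- MEFs, compound-exposed 24 h at 37C; PI count also tracks viability.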
# Potency is the fitted concentration of half-maximal effect.
row,Structure (SMILES),Potency
1,CC(C)CCNc1nc(Nc2ccccc2)c2cnn(C)c2n1,inactive
2,CCCC1=Nc2cc(C(=O)NCc3ccccc3)ccc2Sc2ccccc21,2.61 µM (active)
3,CCN1CCN(C(=O)Cn2ncc3c4ccccc4n(Cc4c(C)cc(C)cc4C)c3c2=O)CC1,5.21 µM (active)
4,COc1cccc(-c2nc(SCC(=O)NCC3CCCO3)c(-c3ccc(F)cc3)[nH]2)c1 (stereo not given),inactive
5,COc1ccc(S(=O)(=O)NCCc2sc3nc(-c4ccc(C)cc4)nn3c2C)cc1F,inactive
6,O=C(CC1(O)C(=O)N(CCc2ccccc2)c2ccc(Br)cc21)c1ccccc1O (stereo not given),inactive
7,COC(=O)c1ccccc1NC(=O)Cn1c(=O)n(-c2ccc(C)cc2)c(=O)c2ccccc21,inactive
8,CCCCS(=O)(=O)c1oc(-c2ccc(F)cc2)nc1S(=O)(=O)c1ccc(C)cc1,5.21 µM (active)
9,Cc1c(C(=O)OCCOc2ccccc2)[nH]c2c1C(=O)CC(c1ccccc1)C2 (stereo not given),0.0656 µM (active)
10,CCn1c2ccccc2c2cc(CN3CCN(Cc4ccc(Cl)cc4)CC3)ccc21,inactive
11,Nc1nnc(SCC(=O)Nc2cccc(F)c2)s1,inactive
12,COc1ccc(CC(=O)Nc2sc3c(c2C(=O)Nc2ccccc2)CCCCC3)cc1,13.1 µM (active)
13,CCOc1ccc(Nc2nc(-c3cccc(Cl)c3)c3c(n2)-c2ccccc2OC3)cc1,inactive
14,Nc1c(C(=O)NCc2ccccc2)nnn1Cc1cccc(Br)c1,13.1 µM (active)
15,CS(=O)c1ccc(-c2nc(-c3ccc(F)cc3)c(-c3ccncc3)[nH]2)cc1 (stereo not given),inactive
16,CCOC(=O)c1c(NC(=O)c2cc(CC)on2)sc(C(C)=O)c1C,inactive
17,Cc1cccc(C(=O)Nc2c3c(nn2-c2ccc(Cl)cc2)CS(=O)(=O)C3)c1,inactive
18,COc1ccc(N2CCN(C(=O)C(C)n3nc(C)c4sc5ccccc5c4c3=O)CC2)cc1 (stereo not given),inactive
19,COc1ccc(NC(=O)C(NC(=O)/C=C\c2ccc3c(c2)OCO3)c2ccccc2)cc1 (stereo not given),inactive
20,CCOC(=O)c1ccc2ncc(C(=O)OCC)c(NCCc3ccc(OC)c(OC)c3)c2c1,inactive

row,Structure (SMILES),Potency
1,Cc1cn([C@H]2C[C@H](N=[N+]=[N-])[C@@H](CO)O2)c(=O)[nH]c1=O,inactive
2,CCOC(=O)c1ccc(N2C(=O)c3n[nH]c(C)c3C2c2cccc(Br)c2)cc1 (stereo not given),inactive
3,COc1ccc(C2CC(=O)c3c([nH]c(C(=O)OC4CCCCCC4)c3C)C2)cc1OC (stereo not given),inactive
4,CCCCOC(=O)c1ccc(NC(=O)c2ccc3c(c2)CCN3S(=O)(=O)c2ccccc2)cc1,inactive
5,COc1ccccc1C1C=C(c2ccc(Cl)cc2)Nc2nc(-c3ccc(Cl)cc3)nn21 (stereo not given),inactive
6,Cc1ccc(C)c(S(=O)(=O)NCC(c2ccco2)S(=O)(=O)c2ccc(F)cc2)c1 (stereo not given),inactive
7,CCCOc1cccc(C2c3c(-c4ccccc4O)n[nH]c3C(=O)N2Cc2ccco2)c1 (stereo not given),inactive
8,CCN(CC)Cc1c(NC(=O)c2ccc(OC)cc2)sc2c1CCCC2,inactive
9,COc1ccc(NC(=O)c2ccc3c(=O)n4nc(Nc5cc(C)ccc5C)sc4nc3c2)cc1,2.93 µM (active)
10,Cc1cc(C)c2oc(-c3cccc(NC(=O)COc4ccc([N+](=O)[O-])cc4)c3)nc2c1,inactive
11,Cc1ccc(-c2nnn(CC(=O)N(CC(=O)NCCC(C)C)c3ccc(F)cc3)n2)cc1,inactive
12,COc1ccc(S(=O)(=O)NCCc2csc3nc(-c4ccc(Cl)cc4)nn23)cc1C,inactive
13,CCN(CC)CCn1c(=N)n(CCOc2ccccc2Cl)c2ccccc21,9.27 µM (active)
14,CCCCOc1cccc(C(=O)N2CCN(CCc3ccncc3)CC2)c1,inactive
15,COc1ccc(CCCc2nnc(SCC(=O)Nc3ccc(OC)cc3)o2)cc1,inactive
16,COc1cc(OC)c(NS(=O)(=O)c2ccc3c(c2)CCCN3C(C)=O)cc1Cl,inactive
17,CCOC(=O)c1c(NC(=O)COc2ccc(OC)cc2)sc(C(=O)N(CC)CC)c1C,inactive
18,Cc1nn(CC(=O)NCc2ccccc2Cl)c(=O)c2cccn12,inactive
19,COc1cc(CN(C(=O)COc2ccc(C)c(C)c2)c2ccccn2)cc(OC)c1OC,inactive
20,CN(Cc1ccccc1)C(=O)CSc1c2c(nc3ccc(Cl)cc13)CCCC2,inactive
